Assay [1] in a line: CCTE_Harrill_HTTr_Apoptosis_MCF7: CCTE's 6-hour Apoptosis Assessment for the High-Throughput Transcriptomics (HTTr) Platform, in MCF-7 cells cultured in DMEM + 10% fetal bovine serum, Harrill Lab (AID 2284011). The method in brief:
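Read-out: CellEvent Caspase 3/7 Green signal by high content imaging, gain-of-signal indicating apoptosis. MCF-7 cells, DMEM + 10% FBS, eight-point dilution series, 6 h exposure. Curves fitted bidirectionally relative to DMSO negative control.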

A short description of assay [2]: CCTE_Harrill_HTTr_CellCount_MCF7: CCTE's Cell Proliferation Assessment for the High-Throughput Transcriptomics (HTTr) Platform, Harrill Lab (AID 2284012; active means hit-call score of the fitted dose curve at least 0.9, where 1 is the maximum;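 further: cells exposed to compound for six hours; intended direction is loss of nuclei count meaning fewer cells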). The method in brief: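 MCF-7 cells were exposed for 6 h to an eight-point dilution series; Hoechst-labeled nuclei were counted by high content imaging. Curves were fitted bidirectionally against DMSO as negative control and baseline, with signal loss indicating reduced cell count.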

Assay [3] in a line: CCTE_Shafer_MEA_acute_burst_number: CCTE's Neural Acute Assay for Single-Electrode Bursts, Shafer Lab (AID 2284013). The method in brief:
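Spontaneous network activity of primary rat cortical neurons was recorded extracellularly on microelectrode arrays at 37 C, with 40-min periods before and during exposure to 0.03-40 uM compound on DIV 13 or 15.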

Assay [4] in a line: CCTE_Shafer_MEA_acute_burst_duration_mean: CCTE's Neural Acute Assay for Mean Burst Duration, Shafer Lab (AID 2284014).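 Further: hits are decreases in mean burst duration relative to DMSO controls.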 The method in brief:
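Read-out is the per-well percent change in mean burst duration (first to last spike within a single-electrode burst) between 40-min recordings before and after compound. Cultures were primary rat cortical neurons on MEAs, dosed at 0.03-40 uM on DIV 13 or 15.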

A short description of assay [5]: CCTE_Shafer_MEA_acute_per_burst_spike_number_mean: CCTE's Neural Acute Assay for Average Number of Spikes Per Burst, Shafer Lab (AID 2284015).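 Further: hits are decreases in mean spikes per burst versus baseline.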 The method in brief:
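Rat primary cortical neurons on 48-well MEAs (DIV 13 or 15) were treated with 0.03-40 uM compound at 37 C. Mean spikes per burst over 40 min were recorded before and after exposure and expressed as percent change from baseline, relative to DMSO.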

Assay [6] can be described thus: CCTE_Shafer_MEA_acute_interburst_interval_mean: CCTE's Neural Acute Assay for Mean Interburst Interval, Shafer Lab (AID 2284016).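 Further: percent change of mean interburst interval versus each well's own pre-dose baseline; curves fitted for decrease in interburst interval relative to DMSO.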 The method, boiled down:
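Rat primary cortical neurons on 48-well MEAs at DIV 13 or 15 were exposed acutely to 0.03-40 uM. Spikes detected at 8x rms noise, 37 C. Mean interburst interval from 40 min recordings expressed as percent change from 40 min pre-treatment baseline.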

Assay [7] in a line: CCTE_Shafer_MEA_acute_burst_percentage_std: CCTE's Neural Acute Assay for Standard Deviation of Burst Percentage, Shafer Lab (AID 2284018).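 Further: fitted in the negative direction so actives lower burst percentage SD.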 The method, boiled down:
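Value is percent change from baseline in the across-electrode SD of spikes-in-bursts percentage, wells with >/= 10 active electrodes. Acute 40-min exposure to 0.03-40 uM on DIV 13 or 15 rat cortical cultures, recorded at 37 C after 40-min baseline.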

Assay [8] in a line: CCTE_Shafer_MEA_acute_per_network_burst_spike_number_mean: CCTE's Neural Acute Assay for Average Number of Spikes in a Network Burst, Shafer Lab (AID 2284019).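 On AC50: curve fitted for loss of signal so actives reduce spikes per network burst.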 The method, boiled down:
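Read-out is mean spike count per network burst, taken as percent change between a 40-min pre-exposure and a 40-min post-exposure recording per well. Rat primary cortical neurons on MEAs at 37 C, DIV 13 or 15; compounds at 0.03-40 uM.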

Assay [9] is described as follows: CCTE_Shafer_MEA_acute_per_network_burst_spike_number_std: CCTE's Neural Acute Assay for Standard Deviation of Number of Spikes in a Network Burst, Shafer Lab (AID 2284020).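 Further: fitted for decrease in spike-number SD versus DMSO so actives lower it.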 The method, boiled down: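 Spontaneous network activity of primary rat cortical neurons is recorded extracellularly before and after a 40-min compound exposure (0.03-40 uM) at 37 C. The endpoint is the well's percent change in burst spike-number SD.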

Assay [10] can be described thus: CCTE_Shafer_MEA_acute_per_network_burst_electrodes_number_mean: CCTE's Neural Acute Assay for Mean Number of Electrodes in a Network Burst, Shafer Lab (AID 2284021).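 Further: curves fitted for decreases only so hits reduce electrodes per burst.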 The method in brief: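 Readout: % change in mean electrodes active per network burst, post- vs pre-treatment, each well. Spikes detected at 8x rms noise after 300-5000 Hz band-pass; rat cortical cultures, DIV 13/15, compounds 0.03-40 uM, DMSO baseline.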

Each structure is given as a SMILES string. Inconclusive results are not listed. The source made the active and inactive calls. How the source made its calls, unless noted: active means hit-call score of the fitted dose curve at least 0.9, where 1 is the maximum; inactive means score below 0.9.

Turning to `Nc1ccc(Cl)cc1N`, the result in assay [1] and in assay [2] was inactive.
As to `CCC(C)c1ccc(O)cc1` (configuration not stated), the outcome in assay [1], in assay [3], in assay [4], in assay [7], in assay [8] and in assay [10] was inactive. The values for the AC50 in [5], in assay [6] and in assay [9] were 32 µM (active), 30 µM (active) and 30 µM (active), respectively.
Take `ClC1=C(Cl)[C@]2(Cl)[C@H]3[C@H]([C@@H]4C=C[C@H]3C4)[C@@]1(Cl)C2(Cl)Cl`: the outcome in assay [1], in assay [2], in [3], in assay [4], in assay [5] and in [6] was inactive. Besides, the compound was called inactive in assay [7], in assay [8], in assay [9] and in assay [10].
`O=[N+]([O-])c1ccc(Oc2ccc(Cl)cc2Cl)cc1`: the result in assay [1], in assay [2], in assay [3], in [4], in [5] and in assay [7] was inactive. Besides, in [8], the result was inactive. Further, the values for the AC50 in assay [6], in assay [9] and in assay [10] were 4.1 µM (active), 10.8 µM (active) and 20 µM (active), respectively.
For the compound `Nc1ccc(N=Nc2ccccc2)cc1`, the outcome in assay [1] and in assay [2] was inactive.
Consider `C[N+](C)(C)CC1CO1` (configuration not stated), for which the result in assay [1], in assay [3], in assay [4], in assay [5], in assay [6] and in [7] was inactive. Moreover, the compound was classed as inactive in [8], in assay [9] and in assay [10].
As for `COc1cc(C=O)cc2c1[C@H](COC(N)=O)[C@]1(OC(C)=O)ON2C[C@H]2[C@@H]1N2C(C)=O`, the outcome in assay [1] and in assay [2] was inactive.
Regarding `CCCCCOC(=O)c1ccccc1C(=O)OCCCCC`, the result in assay [1], in assay [2], in assay [4], in [7], in [8] and in assay [10] was inactive. Besides, the AC50 is 5.2 µM (active) in assay [3], 4.26 µM (active) in [5], 1.49 µM (active) in assay [6] and 4.73 µM (active) in assay [9].
For the compound `CC(C)(O)c1cnn2c(-c3ccc(F)c(-c4c(F)cccc4C#N)c3)cnc2n1`, the outcome in assay [1], in assay [2], in assay [4], in assay [5], in assay [6] and in assay [7] was inactive. Further, the call in [8] was inactive. Also, the AC50 in assay [3] is 1.18 µM (active); in [9], 3.97 µM (active); in assay [10] it was 20 µM (active).
As to `CCOc1cccc(C2(N3CCN(c4ccccc4)CC3)CCC(C)CC2)c1` (configuration not stated), the outcome in [1] and in assay [2] was inactive.
Consider `CC(C)COC(=O)c1ccccc1C(=O)OCC(C)C`, for which the result in assay [1], in assay [2], in assay [3], in [6], in assay [7] and in assay [10] was inactive. Moreover, the AC50 in assay [4] was 20 µM (active); in assay [5] it was 6.45 µM (active); in [8] it was 6.67 µM (active); in assay [9] it was 8.5 µM (active).
On to `CC(C)(OOC(C)(C)c1ccccc1)c1ccccc1`, for which the result in assay [1], in assay [3], in [4], in assay [5], in assay [6] and in assay [7] was inactive. For the same compound, the compound was classed as inactive in [8], in [9] and in [10].
On to `CCCCOC(=O)c1ccccc1C(=O)OCc1ccccc1`, for which the result in assay [1], in assay [2] and in assay [4] was inactive. Further, the AC50 was 2.71 µM (active) in assay [3]; 5 µM (active) in [5]; 3.83 µM (active) in assay [6]; 5 µM (active) in [7]; 2.58 µM (active) in assay [8]; 5 µM (active) in assay [9]. Moreover, in assay [10], the half-maximal activity concentration (AC50) is 5 µM (active).
Take `COC(=O)c1ccccc1N`: the outcome in assay [1] and in assay [2] was inactive.
Regarding `O=C(N[C@H](c1ccccc1)[C@@H]1CN2CCC1CC2)c1c(Cl)ccc(C(F)(F)F)c1Cl`, the outcome in [1], in [2], in [4], in assay [5], in [6] and in [7] was inactive. The call in assay [8], in assay [9] and in [10] was inactive. Further, in assay [3], the concentration at half-maximal activity (AC50) was 1.68 µM (active).
Regarding `CC(C)(C)C(O)(CCc1ccc(Cl)cc1)Cn1cncn1` (configuration not stated), the result in [1], in assay [2], in assay [4], in assay [5], in assay [7] and in assay [9] was inactive. Moreover, in assay [10], the result was inactive. Moreover, the AC50 in assay [3] was 3.5 µM (active); in assay [6], 5.9 µM (active); in [8] it was 1.22 µM (active).
Consider `ClC1=C(Cl)C2(Cl)C3C(Cl)C=CC3C1(Cl)C2(Cl)Cl` (configuration not stated), for which the outcome in assay [1], in [2], in [4], in assay [6] and in assay [9] was inactive. Also, the AC50 in assay [3] was 20 µM (active); in assay [5], 4.15 µM (active); in assay [7], 20 µM (active); in assay [8], 4.22 µM (active); in assay [10], 4.31 µM (active).
For the compound `Clc1ccc(C(c2ccc(Cl)cc2)C(Cl)(Cl)Cl)cc1`, the outcome in [1], in assay [2], in assay [3], in [4], in assay [5] and in assay [6] was inactive. Moreover, the result in assay [8] and in [9] was inactive. Further, the values for the AC50 in assay [7] and in assay [10] were 5.34 µM (active) and 4.35 µM (active), respectively.

As usually defined, the AC50 is the midpoint of the concentration-response curve, whichever way the signal moves.

These data come from PubChem BioAssay (EPA / NIEHS).
